Binding signal data for 13 sequences are collected here from PMC5700166.

Holding throughout (test): protein-binding microarray (PBM); PBM: ~300 nM protein, 6 mM HEPES pH 7.8, 80 mM KCl, 0.5 mM EDTA, 0.5 mM EGTA, 6% glycerol, 35 ng/ul poly-dIdC, 1% milk, 1 h, room temperature; Ap Aiptasia and Nv Nematostella (sea anemones) / Co Capsaspora / Aq Amphimedon (sponge) / Dm Drosophila / Hu human; RHD is the Rel homology domain; high values mean tight binding
Common to all, as to conditions: dsDNA, one strand shown

The target of assay [1] is T1, GST-Ap-NF-kB RHD (Exaiptasia pallida (Aiptasia), UniProt A0A913YAJ5 2-422).
T1 sequence: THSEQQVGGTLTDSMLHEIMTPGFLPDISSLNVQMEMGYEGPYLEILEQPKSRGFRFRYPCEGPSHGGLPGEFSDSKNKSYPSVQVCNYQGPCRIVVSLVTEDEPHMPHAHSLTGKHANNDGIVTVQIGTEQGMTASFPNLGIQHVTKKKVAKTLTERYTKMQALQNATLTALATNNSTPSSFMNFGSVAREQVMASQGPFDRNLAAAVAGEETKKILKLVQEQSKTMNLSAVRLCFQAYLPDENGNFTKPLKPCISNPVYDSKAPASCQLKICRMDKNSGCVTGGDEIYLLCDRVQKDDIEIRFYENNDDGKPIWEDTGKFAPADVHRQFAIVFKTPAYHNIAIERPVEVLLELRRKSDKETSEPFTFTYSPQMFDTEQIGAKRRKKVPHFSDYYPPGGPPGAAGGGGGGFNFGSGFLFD

Assay [2] concerns the target T2, GST-Nv-NF-kB (Cys allele) (Nematostella vectensis, UniProt E5G601 2-411).
T2 sequence: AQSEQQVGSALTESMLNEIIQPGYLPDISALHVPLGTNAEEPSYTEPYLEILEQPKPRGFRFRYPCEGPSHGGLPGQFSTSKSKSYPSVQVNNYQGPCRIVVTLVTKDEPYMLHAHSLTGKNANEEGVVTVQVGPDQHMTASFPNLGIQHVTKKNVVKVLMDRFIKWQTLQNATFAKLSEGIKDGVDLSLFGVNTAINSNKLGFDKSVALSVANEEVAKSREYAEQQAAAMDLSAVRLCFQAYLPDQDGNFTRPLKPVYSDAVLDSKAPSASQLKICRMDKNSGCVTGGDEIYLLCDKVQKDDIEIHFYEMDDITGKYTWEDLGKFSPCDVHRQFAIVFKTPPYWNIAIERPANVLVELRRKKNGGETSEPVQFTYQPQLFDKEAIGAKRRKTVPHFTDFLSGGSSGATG

The target of assay [3] is T3, GST-Co-NF-kB (Capsaspora owczarzaki, UniProt F1ARL5 200-546).
T3 sequence: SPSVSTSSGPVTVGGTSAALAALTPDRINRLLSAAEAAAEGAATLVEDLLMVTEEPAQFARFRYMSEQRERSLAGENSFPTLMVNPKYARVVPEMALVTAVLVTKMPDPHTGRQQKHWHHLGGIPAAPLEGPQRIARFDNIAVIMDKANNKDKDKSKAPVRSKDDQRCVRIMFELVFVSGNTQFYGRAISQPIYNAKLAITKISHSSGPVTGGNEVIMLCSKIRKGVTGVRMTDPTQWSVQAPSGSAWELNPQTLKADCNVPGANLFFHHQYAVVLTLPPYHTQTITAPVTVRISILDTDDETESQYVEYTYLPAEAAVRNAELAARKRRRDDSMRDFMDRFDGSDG

Assay [4] deals with T4, GST-Dm-Relish (Drosophila melanogaster, UniProt Q94527 99-473).
T4 sequence: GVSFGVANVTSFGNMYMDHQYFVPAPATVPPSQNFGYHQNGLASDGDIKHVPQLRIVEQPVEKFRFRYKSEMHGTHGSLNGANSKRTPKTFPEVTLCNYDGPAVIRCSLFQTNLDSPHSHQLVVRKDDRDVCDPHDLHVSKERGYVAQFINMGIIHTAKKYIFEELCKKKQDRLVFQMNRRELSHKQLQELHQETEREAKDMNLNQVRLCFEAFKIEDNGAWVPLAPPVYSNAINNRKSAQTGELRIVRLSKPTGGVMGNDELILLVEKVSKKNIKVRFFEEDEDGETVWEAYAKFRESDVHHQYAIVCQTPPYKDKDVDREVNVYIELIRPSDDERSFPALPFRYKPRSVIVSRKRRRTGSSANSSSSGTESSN

The target of assay [5] is T5, GST-Aq-NF-kB (Amphimedon queenslandica, UniProt A9Y5G7 2-389).
T5 sequence: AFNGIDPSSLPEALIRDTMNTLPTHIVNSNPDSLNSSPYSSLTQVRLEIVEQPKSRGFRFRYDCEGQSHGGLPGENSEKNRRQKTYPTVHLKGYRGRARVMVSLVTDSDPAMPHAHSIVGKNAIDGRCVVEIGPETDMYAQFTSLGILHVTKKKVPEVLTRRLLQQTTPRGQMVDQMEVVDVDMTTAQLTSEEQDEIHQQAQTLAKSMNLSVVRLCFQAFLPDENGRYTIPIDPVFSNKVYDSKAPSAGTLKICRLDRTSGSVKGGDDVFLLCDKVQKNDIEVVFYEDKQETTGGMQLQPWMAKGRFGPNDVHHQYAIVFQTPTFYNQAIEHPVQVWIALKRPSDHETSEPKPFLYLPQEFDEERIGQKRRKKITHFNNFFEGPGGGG

Assay [6] deals with GST-Hu-p50 (Homo sapiens, UniProt P19838 7-356).
Sequence of GST-Hu-p50 (P19838 7-356): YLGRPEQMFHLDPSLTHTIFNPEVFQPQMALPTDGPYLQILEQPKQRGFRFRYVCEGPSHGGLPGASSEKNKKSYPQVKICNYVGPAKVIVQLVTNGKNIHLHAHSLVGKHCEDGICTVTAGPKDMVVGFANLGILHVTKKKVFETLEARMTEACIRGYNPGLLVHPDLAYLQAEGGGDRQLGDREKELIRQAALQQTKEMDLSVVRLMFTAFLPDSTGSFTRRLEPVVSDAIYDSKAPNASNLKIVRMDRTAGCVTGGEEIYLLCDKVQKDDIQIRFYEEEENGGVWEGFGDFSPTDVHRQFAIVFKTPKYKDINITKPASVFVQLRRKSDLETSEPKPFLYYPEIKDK

Turning to “CCGATTAACATCAGGGGGAGGGATGATGTTAATCGGGTCTTGATTCGCTTGACGCTGCTG”, the binding signal turned out to be 4.44 z-score in assay [1]; 4.45 z-score in assay [2]; 5.87 z-score in assay [3]; 3.28 z-score in assay [4]; 4.21 z-score in assay [5]; 4.01 z-score in assay [6].
With “CCGATTAACATCAGAGTATCCCCTGATGTTAATCGGGTCTTGATTCGCTTGACGCTGCTG”, the binding signal in assay [1] was 5.9 z-score; in assay [2], 4.9 z-score; in assay [3], 4.05 z-score; in assay [4], 3.14 z-score; in assay [5], 3.98 z-score; in assay [6], 4.2 z-score.
Regarding “CCGATTAACATCACGGGGTTTTCTGATGTTAATCGGGTCTTGATTCGCTTGACGCTGCTG”, the binding signal in assay [1] stood at 6.68 z-score; in assay [2], 6.13 z-score; in assay [3], 2.98 z-score; in assay [4] it was 8.05 z-score; in assay [5], 5.9 z-score; in assay [6] it was 5.61 z-score.
Take “CCGATTAACATCATACTTCCCCATGATGTTAATCGGGTCTTGATTCGCTTGACGCTGCTG”: the binding signal was determined as 3.97 z-score in assay [1]; 4.88 z-score in assay [2]; 4.69 z-score in assay [3]; 3.18 z-score in assay [4]; 3.58 z-score in assay [5]; 4.41 z-score in assay [6].
Consider “CCGATTAACATCAAGGAATTCCCTGATGTTAATCGGGTCTTGATTCGCTTGACGCTGCTG”, for which the binding signal was 6.83 z-score in assay [1]; 7.7 z-score in assay [2]; 4.22 z-score in assay [3]; 8.03 z-score in assay [4]; 8.14 z-score in assay [5]; 5.07 z-score in assay [6].
Regarding “CCGATTAACATCAGGGGGAGCACTGATGTTAATCGGGTCTTGATTCGCTTGACGCTGCTG”, the binding signal in assay [1] turned out to be 5.93 z-score; in assay [2] it was 3.91 z-score; in assay [3] it was 6.25 z-score; in assay [4], 7.14 z-score; in assay [5] it was 5.5 z-score; in assay [6], 4.89 z-score.
“CCGATTAACATCAAAATTCCCTGTGATGTTAATCGGGTCTTGATTCGCTTGACGCTGCTG”: the binding signal was determined as 4.81 z-score in assay [1]; 6.86 z-score in assay [2]; 4.2 z-score in assay [3]; 5.96 z-score in assay [4]; 6.37 z-score in assay [5]; 5.07 z-score in assay [6].
For “CCGATTAACATCAGGAACCCCCCTGATGTTAATCGGGTCTTGATTCGCTTGACGCTGCTG”, the binding signal worked out at 8.98 z-score in assay [1]; 6.2 z-score in assay [2]; 3.38 z-score in assay [3]; 9.74 z-score in assay [4]; 7.32 z-score in assay [5]; 5.86 z-score in assay [6].
For the sequence “CCGATTAACATCAAATTCCCTTATGATGTTAATCGGGTCTTGATTCGCTTGACGCTGCTG”, the binding signal in assay [1] is 3.4 z-score; in assay [2], 5.97 z-score; in assay [3], 2.16 z-score; in assay [4], 3.37 z-score; in assay [5], 5.01 z-score; in assay [6], 4.42 z-score.
With “CCGATTAACATCAGAACATCCCCTGATGTTAATCGGGTCTTGATTCGCTTGACGCTGCTG”, the binding signal amounted to 6.05 z-score in assay [1]; 6.64 z-score in assay [2]; 3.09 z-score in assay [3]; 6.69 z-score in assay [4]; 5.97 z-score in assay [5]; 5.45 z-score in assay [6].
Consider “CCGATTAACATCAAAAGCCCCCTTGATGTTAATCGGGTCTTGATTCGCTTGACGCTGCTG”, for which the binding signal in assay [1] amounted to 6.3 z-score; in assay [2], 6.73 z-score; in assay [3], 1.89 z-score; in assay [4], 7.9 z-score; in assay [5] it was 6.88 z-score; in assay [6], 6.5 z-score.
Turning to “CCGATTAACATCAAAATAGCCCCTGATGTTAATCGGGTCTTGATTCGCTTGACGCTGCTG”, the binding signal in assay [1] turned out to be 5.32 z-score; in assay [2], 5.99 z-score; in assay [3] it was 1.88 z-score; in assay [4], 4.12 z-score; in assay [5], 5.87 z-score; in assay [6], 5.38 z-score.
Regarding “CCGATTAACATCAGGATGTCCCCTGATGTTAATCGGGTCTTGATTCGCTTGACGCTGCTG”, the binding signal in assay [1] was determined as 6.09 z-score; in assay [2], 4.93 z-score; in assay [3], 2.61 z-score; in assay [4], 5.89 z-score; in assay [5] it was 5.87 z-score; in assay [6], 4.51 z-score.
